SMILES strings stand for the structures. Records with an inconclusive call do not appear.

The first experiment is described as follows: qHTS for identification of novel therapeutic agents for treatment of microphthalmiaassociated transcription factor (MiT) renal cell carcinoma (RCC) (AID 1963991).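 Also: curves scaled with 100% = DMSO viability and 0% = empty wells.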 The following applies: TFE3-RCC UOK109 viability, CellTiter-Glo, 48 h; measured here: UOK109 Z-AUC; stronger effect = lower value. The essentials:
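UOK109/UOK124/UOK145 (TFE3 fusions, three partners); 500 cells/well; MIPE v4.0, 1912 cpds, 11 conc.; 48 h, 37 C; CellTiter-Glo, 15 min RT; lum. Norm.: DMSO 100%, empty 0%.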
(Quantitative high-throughput screening tests each substance at several concentrations.)
As to `CCc1cccc2c3c([nH]c12)C(CC)(CC(=O)O)OCC3` (centres undefined), the z-score was 0.838.
Regarding `NCCc1cnc[nH]1`, the z-score is -0.102.
Still for that read-out and setting: next, `Cn1c(=O)c2c(ncn2C)n(C)c1=O`: 0.696; `C[C@](N)(Cc1ccc(O)c(O)c1)C(=O)O`: 0.112; `CC[C@@]1(O)C(=O)OCc2c1cc1n(c2=O)Cc2cc3c(CN(C)C)c(O)ccc3nc2-1`: -0.963.
In the case of `CC[N+](CC)(CC)CCOc1cccc(OCC[N+](CC)(CC)CC)c1OCC[N+](CC)(CC)CC`, the z-score amounted to 0.0594.
The same measure, in the same setting: the value for `O=C(c1ccc(F)cc1)C1CCN(CCn2c(=O)[nH]c3ccccc3c2=O)CC1` was 0.795; that for `CN1C2CCC1CC(OC(=O)C(CO)c1ccccc1)C2` (centres undefined) was 0.361.
The compound `CC(=O)OCC(CCn1cnc2cnc(N)nc21)COC(C)=O` showed a z-score of 0.583.
On the same count and under the same terms, next, `NCCCCCC(=O)O`: 0.855; `CCN1CCCC1CNC(=O)c1cc(S(=O)(=O)CC)c(N)cc1OC` (centres undefined): 0.976.
`COC(=O)Nc1nc2ccc(C(=O)c3cccs3)cc2[nH]1` returned a z-score of -2.2.
`CC(C)Cc1ccc(C(C)C(=O)O)cc1` (centres undefined) displayed a z-score of 0.767.

Staying with this experiment, now noted: TFE3-RCC viability, CellTiter-Glo, 48 h; measured here: UOK124 Z-AUC; stronger effect = lower value.
In turn, `CCc1cccc2c3c([nH]c12)C(CC)(CC(=O)O)OCC3` (centres undefined) had a z-score of 0.432.
`NCCc1cnc[nH]1` displayed a z-score of 0.743.
The same measure, in the same setting: the value for `Cn1c(=O)c2c(ncn2C)n(C)c1=O` was 0.536.
The compound `C[C@](N)(Cc1ccc(O)c(O)c1)C(=O)O` yielded a z-score of -0.114.
The same measure, in the same setting: next, `CC[C@@]1(O)C(=O)OCc2c1cc1n(c2=O)Cc2cc3c(CN(C)C)c(O)ccc3nc2-1`: -2.75; `CC[N+](CC)(CC)CCOc1cccc(OCC[N+](CC)(CC)CC)c1OCC[N+](CC)(CC)CC`: 0.771.
The compound `O=C(c1ccc(F)cc1)C1CCN(CCn2c(=O)[nH]c3ccccc3c2=O)CC1` showed a z-score of 0.577.
Compound `CN1C2CCC1CC(OC(=O)C(CO)c1ccccc1)C2` (centres undefined) returned a z-score of 0.456.
In turn, `CC(=O)OCC(CCn1cnc2cnc(N)nc21)COC(C)=O` yielded a z-score of 0.498.
As to `NCCCCCC(=O)O`, the z-score was determined as 0.487.
`CCN1CCCC1CNC(=O)c1cc(S(=O)(=O)CC)c(N)cc1OC` (centres undefined) displayed a z-score of 0.754.
On to `COC(=O)Nc1nc2ccc(C(=O)c3cccs3)cc2[nH]1`, for which the z-score is -3.02.
For the compound `CC(C)Cc1ccc(C(C)C(=O)O)cc1` (centres undefined), the z-score is 0.849.

The same experiment, now with this note: TFE3-RCC viability, CellTiter-Glo, 48 h; measured here: UOK145 Z-AUC; stronger effect = lower value.
Compound `CCc1cccc2c3c([nH]c12)C(CC)(CC(=O)O)OCC3` (centres undefined) showed a z-score of 0.577.
For `NCCc1cnc[nH]1`, the z-score was found to be 0.389.
As for `Cn1c(=O)c2c(ncn2C)n(C)c1=O`, the z-score was determined as 0.729.
For the compound `C[C@](N)(Cc1ccc(O)c(O)c1)C(=O)O`, the z-score is -0.0394.
Consider `CC[C@@]1(O)C(=O)OCc2c1cc1n(c2=O)Cc2cc3c(CN(C)C)c(O)ccc3nc2-1`, for which the z-score is -1.63.
Compound `CC[N+](CC)(CC)CCOc1cccc(OCC[N+](CC)(CC)CC)c1OCC[N+](CC)(CC)CC` yielded a z-score of -0.103.
As to `O=C(c1ccc(F)cc1)C1CCN(CCn2c(=O)[nH]c3ccccc3c2=O)CC1`, the z-score worked out at 0.595.
As for `CN1C2CCC1CC(OC(=O)C(CO)c1ccccc1)C2` (centres undefined), the z-score turned out to be 0.45.
Turning to `CC(=O)OCC(CCn1cnc2cnc(N)nc21)COC(C)=O`, the z-score came to 1.13.
For the compound `NCCCCCC(=O)O`, the z-score is 0.828.
Same read-out and setting: the value for `CCN1CCCC1CNC(=O)c1cc(S(=O)(=O)CC)c(N)cc1OC` (centres undefined) was 0.815.
With `COC(=O)Nc1nc2ccc(C(=O)c3cccs3)cc2[nH]1`, the z-score was -1.81.
`CC(C)Cc1ccc(C(C)C(=O)O)cc1` (centres undefined) registered a z-score of 0.507.
